From PubChem BioAssay (EPA / NIEHS)
Active and inactive are the calls of the source. Rule for the calls: active = hit-call score of the fitted dose curve at least 0.9, where 1 is the maximum; inactive = score below 0.9.

Molecular target: CCAAT/enhancer-binding protein beta (Homo sapiens) (UniProt P17676)
Experiment: ATG_C_EBP_CIS: Attagene CIS-FACTORIAL HepG2 Assay for human CCAAT/Enhancer Binding Protein (C/EBP) beta (AID 2282927)
Conditions: HepG2 Attagene cis-factorial transcription factor reporter; actives raise or lower the signal
Procedure: ATG_CIS is a cell-based, multiplexed-readout assay that uses HepG2, a human liver cell line, with measurements taken at 24 hours after chemical dosing in a 24-well plate.ATG_C_EBP_CIS is one of 52 assay component(s) measured or calculated from the ATG_CIS assay. It is designed to make measurements of mRNA induction, a form of inducible reporter, as detected with fluorescence intensity signals by Reverse transcription polymerase chain reaction (RT-PCR) and Capillary electrophoresis technology.Data from the assay component ATG_C_EBP_CIS was analyzed into 1 assay endpoint. This assay endpoint, ATG_C_EBP_CIS, was analyzed with bidirectional fitting relative to DMSO as the negative control and baseline of activity. Using a type of inducible reporter, measures of mRNA for gain or loss-of-signal activity can be used to understand the reporter gene at the transcription factor-level as they relate to the gene CEBPB. Furthermore, this assay endpoint can be referred to as a primary readout, because this assay has produced multiple assay endpoints where this one serves a reporter gene function. To generalize the intended target to other relatable targets, this assay endpoint is annotated to the dna binding intended target family, where the subfamily is basic leucine zipper.
Human liver HepG2 cells are transiently transfected with multiple reporter transcription units (MRTUs) in 6-well plates using FuGene 6 reagent (Roche; 3 ml FuGene/1 mg DNA). The MRTU constructs are regulated by a cis-regulating element (promoter). […] A major difference between the CIS and TRANS system is that in CIS activities of endogenous TFs are measured, whereas the TRANS assay evaluates changes in activities of exogenous, chimeric NR-Gal4 proteins. […] At the end of 24 hour incubation, total RNA was isolated using TriZol reagent (Invitrogen). The isolated RNA is then reverse-transcribed using oligo(dT) primer and Mo-MLV reverse transcriptase (Invitrogen) with DNAse I (Ambion) treatment for 30 min. The one-tenth of the produced cDNA was amplified by PCR using Taq DNA polymerase (Invitrogen) and two reporter sequence-specific primers. The PCR products were fluorescently labeled by primer extension with 6-arboxyfluorescein (6-FAM) 5'-labeled reporter sequence-specific primer (2 min at 95 C, 20 s at 68 C and 10 min at 72 C) and these products were digested with 5U of HpaI (New England Biolabs) for 2h at 37 C. The fragments were purified using Qiaquick PCR columns (Qiagen), analyzed on an ABI 3130xL genetic analyzer (Applied Biosystems) with peak positions identified by using a set of X-rhodamine (ROX)-labeled MapMarker1000 molecular weight standards (BioVentures). The raw capillary electrophoresis data was processed using Attagraph software (Attagene).

Sequence of CCAAT/enhancer-binding protein beta (Homo sapiens) (P17676 whole entry, looked up): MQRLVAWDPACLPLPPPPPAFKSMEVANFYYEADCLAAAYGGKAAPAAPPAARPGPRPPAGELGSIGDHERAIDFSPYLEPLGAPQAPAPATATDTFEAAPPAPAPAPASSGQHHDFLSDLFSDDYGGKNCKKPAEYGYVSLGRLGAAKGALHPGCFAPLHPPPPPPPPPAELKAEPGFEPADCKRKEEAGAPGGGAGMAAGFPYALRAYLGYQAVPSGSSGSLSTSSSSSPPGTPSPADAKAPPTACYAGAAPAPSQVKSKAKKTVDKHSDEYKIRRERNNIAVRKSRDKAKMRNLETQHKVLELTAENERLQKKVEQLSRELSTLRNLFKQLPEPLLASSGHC

Row | Structure (SMILES) | outcome
1 | CCCCc1ccccc1 | inactive
2 | O=C(CBr)OCc1ccccc1 | inactive
3 | Cc1cc(C)c(C(=O)P(=O)(c2ccccc2)c2ccccc2)c(C)c1 | inactive
4 | NC(=O)C(F)(F)C(F)(F)F | inactive
5 | CCCCC(CC)COP(=O)(Oc1ccccc1)Oc1ccccc1 (stereo not given) | inactive
6 | CC(Cl)CN(C)C (stereo not given) | inactive
7 | CCOc1ccc(C(C)(C)COCc2cccc(Oc3ccccc3)c2)cc1 | inactive
8 | CC(=O)CCc1ccc2c(c1)OCO2 | inactive
9 | c1ccc(OP(Oc2ccccc2)Oc2ccccc2)cc1 | inactive
10 | CC(=O)c1ccc(-c2ccccc2)cc1 | inactive
11 | O=S1(=O)OCC2C(CO1)C1(Cl)C(Cl)=C(Cl)C2(Cl)C1(Cl)Cl (stereo not given) | inactive
12 | c1ccc2c(c1)Nc1ccccc1S2 | inactive
13 | FC(F)(F)C(F)(C(F)(F)F)C(F)(F)C(F)(F)CC1CO1 (stereo not given) | inactive
14 | O=C(O)C(Cl)Cl | inactive
15 | c1ccc2c(c1)sc1ccccc12 | inactive
16 | CSC(C)(C)C=NO | inactive
17 | O=C(O)C=CC(F)(C(F)(F)F)C(F)(F)F | inactive
18 | ClC(Cl)(Cl)c1ccccc1 | inactive
19 | CCCCN(CC)C(=O)SCCC | inactive
20 | Cn1[nH]nnc1=S | inactive

Row | Structure (SMILES) | outcome
21 | COC(N)=O | inactive
22 | Cc1cccc(N)c1 | inactive
23 | CC(C)(C)N(NC(=O)c1ccc(Cl)cc1)C(=O)c1ccccc1 | inactive
24 | COCCOCCO | inactive
25 | c1nc[nH]n1 | inactive
26 | N#C/C=C/c1ccccc1 | inactive
27 | CC1=C(C(=O)Nc2ccccc2)S(=O)(=O)CCO1 | inactive
28 | CCOP(=S)(OCC)SCn1nnc2ccccc2c1=O | inactive
29 | CCCCOCC1CO1 (stereo not given) | inactive
30 | C=CC(=O)OCC(CC)(COC(=O)C=C)COC(=O)C=C | inactive
31 | ClC(Cl)c1ccccc1 | inactive
32 | Oc1ccccc1Br | inactive
33 | CCCCN(CCCC)SN(C)C(=O)Oc1cccc2c1OC(C)(C)C2 | inactive
34 | O=C(O)C1C(C(=O)O)C2(Cl)C(Cl)=C(Cl)C1(Cl)C2(Cl)Cl (stereo not given) | inactive
35 | Cc1ccc(N)cc1N | inactive
36 | O=C(O)C(F)(F)OC(F)(F)C(F)(F)OC(F)(F)F | inactive
37 | CC(O)C#N (stereo not given) | inactive
38 | Cc1ccc2c(c1N)C(=O)c1ccccc1C2=O | inactive
39 | CCOP(=S)(OCC)SCSCC | inactive
40 | O=S(=O)(c1ccc(O)cc1)c1ccc(O)cc1 | inactive
